This is part of a sample that, as a whole, favours compounds with a hit. Of some 83,000 tested, about 20% had one in any assay.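 Single-concentration screen, 48 h exposure, 96-well plates. Endpoint: percent growth. Below 10 = active.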 Values without a mark were called inactive. Active and inactive are the calls of the source.
Key:
Experiment in all cases: NCI-60 one-dose screen, 48 h (100 = growth as untreated, 0 = no growth, -100 = all killed)
Conditions in all cases: 10 µM unless noted
EKVX NSCLC = tested on: EKVX NSCLC
SN12C renal = tested on: SN12C renal
UO-31 renal = tested on: UO-31 renal
TK-10 renal = tested on: TK-10 renal
ACHN renal = tested on: ACHN renal
CAKI-1 renal = tested on: CAKI-1 renal
CCRF-CEM leukemia = tested on: CCRF-CEM leukemia
MOLT-4 leukemia = tested on: MOLT-4 leukemia
SR leukemia = tested on: SR leukemia
RPMI-8226 leukemia = tested on: RPMI-8226 leukemia
OVCAR-8 ovarian = tested on: OVCAR-8 ovarian
OVCAR-4 ovarian = tested on: OVCAR-4 ovarian
IGROV1 ovarian = tested on: IGROV1 ovarian
OVCAR-3 ovarian = tested on: OVCAR-3 ovarian
HS 578T breast = tested on: HS 578T breast
NCI/ADR-RES ovarian = tested on: NCI/ADR-RES ovarian
T-47D breast = tested on: T-47D breast
A498 renal = tested on: A498 renal
OVCAR-5 ovarian = tested on: OVCAR-5 ovarian
SK-OV-3 ovarian = tested on: SK-OV-3 ovarian

Row | Structure (SMILES) | growth (EKVX NSCLC) [%] | growth (SN12C renal) [%] | growth (UO-31 renal) [%] | growth (TK-10 renal) [%] | growth (ACHN renal) | growth (CAKI-1 renal) [%] | growth (CCRF-CEM leukemia) | growth (MOLT-4 leukemia) | growth (SR leukemia) | growth (RPMI-8226 leukemia) | growth (OVCAR-8 ovarian) [%] | growth (OVCAR-4 ovarian) [%] | growth (IGROV1 ovarian) | growth (OVCAR-3 ovarian) | growth (HS 578T breast) [%] | growth (NCI/ADR-RES ovarian) [%] | growth (T-47D breast) [%] | growth (A498 renal) | growth (OVCAR-5 ovarian) [%] | growth (SK-OV-3 ovarian) [%]
1 | C=C1CC[C@H]2[C@@](C)(CCC3OC(c4ccc(OCc5cn(C6CC(OC(C)=O)C(OC(C)=O)C(COC(C)=O)O6)nn5)cc4)OC[C@]32C)[C@@H]1/C=C/C1=CCOC1=O (some centres not stated) | 52.3 | 67.5 | 57.7 | 119 | 72.7% | 77 | 65.7% | 62.1% | 51% | 41.2% | 81.8 | 72.7 | 89.2% | 81.9% | 75.7 | 92.8 | 40 | – | – | –
2 | Cc1nc(-c2cc3ccccc3oc2=O)ccc1C(=O)/C=C/c1ccccn1 | 84.3 | 47.5 | 58 | – | 58.7% | 60.6 | 6.22% (active) | 27.1% | -12.6% (active) | -36.3% (active) | 69.3 | 85.2 | 7% (active) | 46.9% | 80.3 | 77.4 | 52.1 | 89.2% | 60.7 | 116
3 | O=C(CCN1C(=O)/C(=C/c2ccccc2F)SC1=S)N1CCOCC1 | 86.8 | 73.9 | 67.6 | – | 62.2% | 84.7 | 53.3% | 89.9% | 46.7% | 59.7% | 99.6 | 99.1 | 61.9% | 99.8% | 101 | 99.8 | 59.3 | 111% | 94.2 | 135
4 | OC1CCN(CCCOc2c3ccccc3nc3c2oc2ccc(Cl)cc23)CC1 | 14.8 | 18.8 | 12.8 | – | 5.57% (active) | 12.8 | 19.2% | 9.39% (active) | 8.25% (active) | -3.88% (active) | 18.7 | 19.1 | 1.4% (active) | 27.7% | 32 | 21.5 | 35.9 | -8.33% (active) | 21.2 | 45.6
5 | COc1ccc(NC2=CC(=O)C(C)=C(C)C2=O)cc1 | 78.8 | 86.4 | 81.2 | 156 | 96.1% | 93.5 | 70.1% | 75.6% | 82.3% | 73.3% | 79.1 | 43.8 | 89.3% | 9.94% (active) | 110 | – | 67.5 | – | 109 | –
6 | C=CCn1c(SCC(=O)c2ccc(Br)cc2)nnc1-c1c[nH]c2ccccc12 | 92.8 | 95.6 | 68.4 | 134 | 88.3% | 90.2 | 97.9% | 91.2% | 88.7% | 98.8% | 94.7 | 109 | 86.7% | 110% | 106 | 98.8 | 97 | – | – | 113
7 | COc1cc(OC)c(C2SCC(=O)N2Nc2ncnc3ccccc23)cc1OC (configuration not stated) | 100 | 103 | 89.7 | – | 106% | 94 | 107% | 105% | 104% | 115% | 106 | 103 | 106% | 119% | 112 | 104 | 106 | 81.8% | 109 | 127
8 | CN(C)c1ccc(/C=c2\sc3nc4ccccc4n3c2=O)cc1 | 87 | 99.2 | 92.2 | – | 98% | 93.3 | 13.8% | 103% | 99.7% | 104% | 106 | 107 | 77.2% | 124% | 101 | 107 | 83.8 | 85.1% | 102 | 124
